Assay results from PubChem BioAssay (EPA / NIEHS).
Active and inactive are the calls of the source. The calls were made as follows: active = hit-call score of the fitted dose curve at least 0.9, where 1 is the maximum; inactive = score below 0.9.

Read-out: CYP2E1 (gene 1571)
Experiment: LTEA_HepaRG_CYP2E1: Life Technologies and Expression Analysis (LTEA) Assay for CYP2E1 using HepaRG (AID 2283485)
Details: mRNA level, 48 h; actives raise or lower the signal
Procedure: LTEA_HepaRG is a cell based, multiplexed-readout assay that uses HepaRG, a human liver cell line, with measurements taken at 48 hours after chemical dosing on a 96-well plate.LTEA_HepaRG_CYP2E1 is one of 102 assay component(s) measured in the LTEA HepaRG cell culture assay. It is a marker of NR mediated metabolism.Data from the assay component LTEA_HepaRG_CYP2E1 was analyzed into 1 endpoint. This assay endpoint, LTEA_HepaRG_CYP2E1, was analyzed with bidirectional fitting relative to DMSO as the negative control and baseline of activity. Using a type of inducible reporter, measures of mRNA induction for gain or loss-of-signal activity can be used to understand regulation of transcription factor activity. To generalize the intended target to other relatable targets, this assay endpoint is annotated to the cyp intended target family, where the subfamily is xenobiotic metabolism.
A total of 1060 chemcials from the ToxCast library were tested in eight-point concentration-response experiments. Cell culture and cytotoxicity assays were conducted at Thermo Fisher Scientific's Custom Services facility (Madison, WI). A single lot of human HepaRG cells (Thermo Fisher Scientific, Frederick, MD) was used for the cell culture experiments. 96-well format collagen type I coated plates of human HepaRG cells were prepared using established methods. Briefly, cryopreserved HepaRG cells were thawed, plated at a density of approximately 100,000 cells/well in HepaRG Thaw, Plate, and General Purpose media (HPRG770, Thermo Fisher Scientific), and incubated for 48 hours. 0.5% DMSO was selected as vehicle control to balance the requisite need of DMSO in HepaRG cultures to maintain differentiation (for example, baseline metabolism, proportions of hepatocytes vs. cholangiocytes), while enabling further hepatic receptor pathway activation (for example, PXR and CAR) in response to chemical exposure. 48 hours after plating, the culture medium was replaced with HepaRG Serum-Free Incudtion Media. Cells were exposed to each test chemical in duplicate and maintained in CO2 incubators for another 48 hours. Chemical plates were thawed to room temperature and 200x concentrations of treatment groups were prepared. 8-point conentration-reponse curves were made with the highest exposure at 100 uM, followed by half-log dilutions, all in 0.5% DMSO. Each test plate contained variouse controls, induction positive controls (1mM phenobarbital), cytotoxicity positive controls ([…] aflatoxin B1), vehicle controls (0.5% DMSO), and total lysis controls (0.5% DMSO). Cell morphology images were taken using an Essen IncuCyte FLR automated microscope, with six 96-well plates imaged in about 24 minutes. Images were captured and exported and JPEG files. Spent culture media was transfered to black-well plates for the LDH assay, and remaining media was sorted at -80 C for later use. Cells were treated with RLT buffer and frozen until shipped for gene expression analysis. Total RNA was isolated from the cell suspension in 75 uL of Buffer RLT (Qiagen, Germantown, MD 20874) by Quintiles/Expression Analysis (Durham, NC) using a custom isolation procedure. Total RNA from each plate well was transferred to a preamplification plate. Fluidigm's 96.96 Dynamic ArrayTM (Fluidigm, Amsterdam, the Netherlands) technology was used for gene expression analyses by quantitative reverse transcription polymerase chain reaction (qRT-PCR, performed by Quintiles/Expression Analysis, Durham, NC)89. Standard TaqManTM Assays (Applied Biosystems/ThermoFisher Scientific, Foster City, CA) were used to assess the expression of 93 genes selected based on their selectivity and sensitivity to important hepatic receptors known to be modulated by environmental chemicals; importance in human hepatocyte functionality; and hepatotoxicity. […]

AC50, active:
O=C(O)Cn1c(=O)n(Cc2ccc(Br)cc2F)c(=O)c2ccc(Cl)cc21 25.8 µM
C[C@]12CC[C@@H]3c4ccc(O)cc4CC[C@H]3[C@@H]1CC[C@H]2O 88.4 µM
Cc1occc1C(=O)Nc1ccc(C(=O)N2CCC(F)(F)/C(=C\C(=O)N3CCC(N4CCCCC4)CC3)c3ccccc32)cc1 31.2 µM
CCCCCCCCCCCC[N+](C)(C)C 94.1 µM
COc1cccc([C@H](O)C2CCN(CCc3ccc(F)cc3)CC2)c1OC 16.7 µM
CN(C[C@@H](CC[N+]12CCC(C3CCCCC3)(CC1)CC2)c1ccc(Cl)c(Cl)c1)C(=O)c1cc(C(F)(F)F)cc(C(F)(F)F)c1 13.7 µM
CC(C)(c1cc(Br)c(O)c(Br)c1)c1cc(Br)c(O)c(Br)c1 85.6 µM
OC12N=C(c3ccccc3)SC1Cc1cc(Cl)ccc12 (stereo not given) 16 µM
Cc1oc2c(NC(=O)c3c(Cl)cccc3Cl)cccc2c1C(C)(C)O 39.7 µM
COc1ccc2cc(S(=O)(=O)N[C@H](CC(=O)N[C@H](Cc3ccc(CN4[C@H](C)CCC[C@@H]4C)cc3)C(=O)N(C)C(C)C)c3ccc4c(c3)OCO4)ccc2c1 29.7 µM
COc1cc(C(=O)NC2CCN(C)CC2)ccc1Nc1ncc2c(n1)N(C1CCCC1)CC(F)(F)C(=O)N2C 22.9 µM
CC/C(=C(/CC)c1ccc(O)cc1)c1ccc(O)cc1 82.1 µM
CC[C@H](NC(=O)c1cc(F)ccc1NS(=O)(=O)c1cccc2cccnc12)c1ccccc1 22.3 µM
O=C(Nc1ccc(Cl)cc1)Nc1ccc(Cl)c(Cl)c1 15.8 µM
Cc1ccc2oc(CN(Cc3ccccc3)C(=O)Nc3c(F)cc(F)cc3F)c(-c3ccc(Cl)cc3)c2c1 28.4 µM
COCC(C)OCC(C)OCC(C)O (stereo not given) 50 µM
CC(=O)N1CCN(c2ccc(OC[C@H]3CO[C@](Cn4ccnc4)(c4ccc(Cl)cc4Cl)O3)cc2)CC1 12.9 µM
O=C(O)c1ccccc1-n1cc(C(=O)O)c(=O)c2cc(Nc3c(F)cc(F)cc3Cl)c(Cl)cc21 25.5 µM
CCN(CC)C(=O)c1cc(S(=O)(=O)Cc2ccccc2)c(N2CCC(c3ccccc3)CC2)cc1N(CC)CCN(C)C 26 µM
O=C(O)Cc1cc(I)c(Oc2ccc(O)c(I)c2)c(I)c1 70.6 µM
CN(C)c1ccc(C(=C2C=CC(=[N+](C)C)C=C2)c2ccc(N(C)C)cc2)cc1 2.31 µM
Cc1c2ccccc2c(C)c2c1ccc1ccccc12 18.8 µM
CC(C)(O)c1ccc(CNC(=O)c2cccnc2Oc2ccc3nonc3c2)cc1 34.2 µM

outcome, inactive:
CCO[Si](CCCNC(N)=O)(OCC)OCC
O=C1O[C@H]([C@@H](O)CO)C(O)=C1O
O=C(O)c1ccccc1C(=O)OCc1ccccc1
Cc1cn([C@H]2C[C@H](N=[N+]=[N-])[C@@H](CO)O2)c(=O)[nH]c1=O
CC1=CC(=O)/C(=C(/C)O)C(=O)O1
CCCCCCCC[Si](OCC)(OCC)OCC
O=C1c2ccccc2C(=O)N1CCc1noc(-c2ccc(CN3CCCCCC3)s2)n1
CCCCOC(=O)CC(CC(=O)OCCCC)(OC(C)=O)C(=O)OCCCC
c1ccc2ccccc2c1
CCCC(=O)OCCC(C)C
Oc1ccccc1
CCCCCCCCCCCO
CCOC(=O)O[C@H](C)OC(=O)c1ccc2c(c1)cc(C(=O)NC1CCN(C(C)C)CC1)n2Cc1cc(-c2ccc(Cl)s2)on1
O=C=NCCCCCCN=C=O
CC(O)CC(C)(C)O (stereo not given)
CCCCOC(=O)c1ccc(O)cc1
CCCCCCCCOc1ccc(C(=O)c2ccccc2)c(O)c1
